# Data taken from article PMC8384837, “Expanding the binding specificity for RNA recognition by a PUF domain”.
# Substitutions are numbered along the chain they refer to.
# How the values were obtained:
# Experiment in all cases: yeast three-hybrid, YBZ-1, SC-Leu-His + 0.5 mM 3-AT, 4 days
# Details in all cases: tags: N-Gal4 AD-HA kept; label: inside an RPR1-promoter hybrid RNA with tandem MS2 sites; ssRNA
# PUM1 PUF domain R3-RIC = PUM1 PUF domain R3-RIC (Homo sapiens, UniProt Q14671 828-1176, C935R;R936I;Q939C)
# Method in brief: (§1)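 Repeat regions from input (SC-Leu) and selection (SC-Leu-His + 0.5 mM 3-AT) plates were PCR-amplified and Illumina-sequenced after four days of growth. The cells were strain YBZ-1 with a LexA–MS2 coat fusion and a HIS3 reporter, co-expressing Pumilio-1 PUF domain libraries and matching RNA elements from a centromeric plasmid. The interaction score is the log change in variant frequency from input to selection, taken in log2 with a pseudocount of 1 for absent variants.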
# PUM1 PUF domain R3-LWQ = PUM1 PUF domain R3-LWQ (Homo sapiens, UniProt Q14671 828-1176, C935L;R936W)
# Method in brief: as §1
# PUM1 PUF domain R2-GWY = PUM1 PUF domain R2-GWY (Homo sapiens, UniProt Q14671 828-1176, N899G;Y900W;Q903Y)
# Method in brief: as §1
# PUM1 PUF domain R4-DWL = PUM1 PUF domain R4-DWL (Homo sapiens, UniProt Q14671 828-1176, N971D;H972W;Q975L)
# Method in brief: as §1
# PUM1 PUF domain R4-CRV = PUM1 PUF domain R4-CRV (Homo sapiens, UniProt Q14671 828-1176, N971C;H972R;Q975V)
# Method in brief: as §1
# PUM1 PUF domain R4-DYL = PUM1 PUF domain R4-DYL (Homo sapiens, UniProt Q14671 828-1176, N971D;H972Y;Q975L)
# Method in brief: as §1
# PUM1 PUF domain R8-KFT = PUM1 PUF domain R8-KFT (Homo sapiens, UniProt Q14671 828-1176, N1122K;Y1123F;Q1126T)
# Method in brief: as §1
# PUM1 PUF domain R6-FYA = biological target: T1, PUM1 PUF domain R6-FYA (Homo sapiens, UniProt Q14671 828-1176, N1043F;Q1047A)
# T1 sequence: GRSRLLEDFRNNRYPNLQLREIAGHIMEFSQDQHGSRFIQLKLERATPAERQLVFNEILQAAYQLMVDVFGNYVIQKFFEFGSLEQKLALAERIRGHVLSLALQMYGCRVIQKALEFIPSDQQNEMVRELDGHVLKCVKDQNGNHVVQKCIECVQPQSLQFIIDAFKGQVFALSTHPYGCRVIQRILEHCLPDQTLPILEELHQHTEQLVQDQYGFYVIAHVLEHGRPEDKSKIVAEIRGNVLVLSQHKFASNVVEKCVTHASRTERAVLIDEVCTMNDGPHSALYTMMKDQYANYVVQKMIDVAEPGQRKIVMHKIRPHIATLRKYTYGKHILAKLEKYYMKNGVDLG
# Method in brief: as §1
# PUM1 PUF domain R3-GHH = PUM1 PUF domain R3-GHH (Homo sapiens, UniProt Q14671 828-1176, C935G;R936H;Q939H)
# Method in brief: as §1
# PUM1 PUF domain R5-GWL = PUM1 PUF domain R5-GWL (Homo sapiens, UniProt Q14671 828-1176, C1007G;R1008W;Q1011L)
# Method in brief: as §1
# PUM1 PUF domain R6-NRG = biological target: T2, PUM1 PUF domain R6-NRG (Homo sapiens, UniProt Q14671 828-1176, Y1044R;Q1047G)
# T2 sequence: T1 sequence with F216N, Y217R, A220G
# Method in brief: as §1
# PUM1 PUF domain R4-MLC = PUM1 PUF domain R4-MLC (Homo sapiens, UniProt Q14671 828-1176, N971M;H972L;Q975C)
# Method in brief: as §1
# PUM1 PUF domain R8-QWG = PUM1 PUF domain R8-QWG (Homo sapiens, UniProt Q14671 828-1176, N1122Q;Y1123W;Q1126G)
# Method in brief: as §1
# PUM1 PUF domain R5-KHA = PUM1 PUF domain R5-KHA (Homo sapiens, UniProt Q14671 828-1176, C1007K;R1008H;Q1011A)
# Method in brief: as §1
# PUM1 PUF domain R6-LFT = biological target: T3, PUM1 PUF domain R6-LFT (Homo sapiens, UniProt Q14671 828-1176, N1043L;Y1044F;Q1047T)
# T3 sequence: T1 sequence with F216L, Y217F, A220T
# Method in brief: as §1
# PUM1 PUF domain R7-LFR = PUM1 PUF domain R7-LFR (Homo sapiens, UniProt Q14671 828-1176, S1079L;N1080F;E1083R)
# Method in brief: as §1
# PUM1 PUF domain R5-GWL, sequence (Q14671 828-1176 C1007G/R1008W/Q1011L): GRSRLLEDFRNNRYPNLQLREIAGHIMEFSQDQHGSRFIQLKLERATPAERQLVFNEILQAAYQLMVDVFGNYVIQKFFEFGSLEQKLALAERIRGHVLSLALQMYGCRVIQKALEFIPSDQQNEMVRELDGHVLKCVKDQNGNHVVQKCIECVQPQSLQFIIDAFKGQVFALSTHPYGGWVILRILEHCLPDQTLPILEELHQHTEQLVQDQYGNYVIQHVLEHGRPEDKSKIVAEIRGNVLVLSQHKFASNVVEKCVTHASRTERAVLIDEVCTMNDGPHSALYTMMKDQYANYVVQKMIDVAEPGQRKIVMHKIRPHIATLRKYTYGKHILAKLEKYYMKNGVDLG
sequence,measurement,setting,value
GGCUAGAACUAGUGGAUCCCCCGGCGCCCGGCGGCUCGAGCCCGGGUAAGUGUAAUUAGUCUGCAUGCCGCCGGGCGCCAUGCCUGCAGGUCGACUCUAGAAAACAUG,binding signal,PUM1 PUF domain R3-RIC,3.78 log2 enrichment (interaction score)
same,binding signal,PUM1 PUF domain R3-LWQ,4.13 log2 enrichment (interaction score)
GGCUAGAACUAGUGGAUCCCCCGGCGCCCGGCGGCUCGAGCCCGGGUAAGUGUAAGUAGUCUGCAUGCCGCCGGGCGCCAUGCCUGCAGGUCGACUCUAGAAAACAUG,binding signal,PUM1 PUF domain R3-LWQ,5.4 log2 enrichment (interaction score)
GGCUAGAACUAGUGGAUCCCCCGGCGCCCGGCGGCUCGAGCCCGGGUAAGUGUAAAAAGUCUGCAUGCCGCCGGGCGCCAUGCCUGCAGGUCGACUCUAGAAAACAUG,binding signal,PUM1 PUF domain R2-GWY,3.42 log2 enrichment (interaction score)
GGCUAGAACUAGUGGAUCCCCCGGCGCCCGGCGGCUCGAGCCCGGGUAAGUGUACAUAGUCUGCAUGCCGCCGGGCGCCAUGCCUGCAGGUCGACUCUAGAAAACAUG,binding signal,PUM1 PUF domain R4-DWL,4.62 log2 enrichment (interaction score)
GGCUAGAACUAGUGGAUCCCCCGGCGCCCGGCGGCUCGAGCCCGGGUAAGUGUAAAUAGUCUGCAUGCCGCCGGGCGCCAUGCCUGCAGGUCGACUCUAGAAAACAUG,binding signal,PUM1 PUF domain R4-CRV,2.54 log2 enrichment (interaction score)
same,binding signal,PUM1 PUF domain R4-DYL,6.7 log2 enrichment (interaction score)
same,binding signal,PUM1 PUF domain R8-KFT,4.46 log2 enrichment (interaction score)
same,binding signal,PUM1 PUF domain R6-FYA,4.17 log2 enrichment (interaction score)
same,binding signal,PUM1 PUF domain R3-GHH,3.86 log2 enrichment (interaction score)
same,binding signal,PUM1 PUF domain R5-GWL,2.66 log2 enrichment (interaction score)
same,binding signal,PUM1 PUF domain R6-NRG,3.99 log2 enrichment (interaction score)
same,binding signal,PUM1 PUF domain R4-DWL,6.99 log2 enrichment (interaction score)
same,binding signal,PUM1 PUF domain R2-GWY,1.07 log2 enrichment (interaction score)
same,binding signal,PUM1 PUF domain R4-MLC,2.59 log2 enrichment (interaction score)
same,binding signal,PUM1 PUF domain R8-QWG,2.95 log2 enrichment (interaction score)
same,binding signal,PUM1 PUF domain R5-KHA,3.94 log2 enrichment (interaction score)
GGCUAGAACUAGUGGAUCCCCCGGCGCCCGGCGGCUCGAGCCCGGGUAAGUGAAAAUAGUCUGCAUGCCGCCGGGCGCCAUGCCUGCAGGUCGACUCUAGAAAACAUG,binding signal,PUM1 PUF domain R6-LFT,6.33 log2 enrichment (interaction score)
GGCUAGAACUAGUGGAUCCCCCGGCGCCCGGCGGCUCGAGCCCGGGUAAGUUUAAAUAGUCUGCAUGCCGCCGGGCGCCAUGCCUGCAGGUCGACUCUAGAAAACAUG,binding signal,PUM1 PUF domain R7-LFR,5.84 log2 enrichment (interaction score)
